Experimental findings from PubChem BioAssay (NCI) are described below.

Values joined by “and” are separate entries in the source; they are usually repeats but may differ in a detail not shown here. Equal entries are not always repeated. About 83,000 compounds went through this panel and 20% of them were active in at least one assay; those are over-represented in the sample as a whole.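 Activity criterion: percent growth below 10, measured after cells in 96-well plates were exposed to a single compound concentration for 48 hours.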 Values without a mark were called inactive. Active and inactive are the calls of the source.

The subject of one assay is MCF7 breast. The assay can be described thus: NCI-60 one-dose screen, 48 h (100 = growth as untreated, 0 = no growth, -100 = all killed). The conditions noted are these: 0.005 µM. The method, then: Growth inhibition of the MCF7 human tumor cell line is measured as a screen for anti-cancer activity. Cells are grown in 96 well plates and exposed to the test compound for 48 hours. Compounds are tested at a single concentration, which is 10^-5 M for most compounds. The reported endpoint is percent growth (GI% or GIPRCNT), where numbers from 0 - 100% represent growth inhibition, and numbers from -100% - 0 represent cell death. For example, a value of 40 represents 60% growth inhibition. A value of 0 means no net growth occurred over the course of the experiment. A value of -40 indicates 40% of cells at the beginning of the experiment died by the end of the experiment. A value of -100 means all cells are dead at the end of the experiment.
NCI-60 Human Tumor Cell Lines Screen was performed using the standard one-dose NCI protocol, which is described in more detail at https://dtp.cancer.gov/discovery_development/nci-60/default.htm.
Compounds with GIPRCNT values below 10 were considered active. Activity score was based on GIPRCNT using the following formula: […]
Score is 0 for GIPRCNT values of 100 or above, 50 for GIPRCNT values of 0, and 100 for GIPRCNT values of -100.
As for `CN(C)CCNc1ncc(F)c(-c2cnc3cc(-c4cnn(C)c4)ccn23)n1`, the growth was 93.9%.

The same assay, now with this note: 10 µM.
As for `CCN(Cc1ccccc1)c1ccc(/C=C2\COc3ccccc3C2=O)cc1`, the growth was 81.5%.

The assay is the same for the next values; noted with them: 10 µM unless noted.
For `CN(Cc1ccccc1)c1nc(Cl)c(C2CC(c3ccc(F)cc3)=NN2C=O)s1` (stereo not given), the growth is 86.7%.

As for `CNC(=O)c1cc(Oc2ccc3nc(NC(=O)Nc4ccc(C(F)(F)F)cc4)sc3c2)ccn1`, the growth was 42%.

As to `N#Cc1c(-c2cccc(F)c2)cc(-c2cccnc2)[nH]c1=O`, the growth was 92.4%.

Take `O=Nc1c(O)ccc2ccccc12`: the growth is 67.8% and 78.1%.

Regarding `COc1ccc(C(CC(=O)c2ccc3c(c2)OCO3)C(=O)O)cc1OC` (stereo not given), the growth was 100% and 96.6%.

Take `Cc1nc2sc(C(=O)Nc3cccc4ncccc34)c(N)c2cc1C(C)O` (stereo not given): the growth was 38.4%.

Take `COc1ccc(-c2ccccc2)cc1-c1c(Nc2cc(Cl)cc(Cl)c2O)c(=O)c1=O`: the growth is 5.24% (active).

As to `COc1ccc(Cl)cc1Nc1nc(C(F)(F)F)ccc1C(=O)N/N=C/c1ccc(N(C)C)cc1`, the growth is 218%.

Take `COc1ccc(-c2cc(-c3cccc(Cl)c3)c(C#N)c(=O)[nH]2)c(OC)c1`: the growth is 88.7%.

Consider `Cc1ccc(S(=O)(=O)Nc2cc(Sc3ccccc3)c(O)c3ccccc23)cc1`, for which the growth was 64.1%.

On to `COC(=O)/C=C1/SC(=Nc2ccc([N+](=O)[O-])cc2)N(CCc2c[nH]c3ccccc23)C1=O`, for which the growth was 20.1%.

Turning to `NC1=CC(=O)c2cccnc2C1=O`, the growth is -55.5% (active).

`C[C@@H]1O[C@@H](O[C@H]2[C@@H](OC(=O)[C@]34CCC(C)(C)C[C@H]3C3=CC[C@@H]5[C@@]6(C)C[C@H](O)[C@H](O[C@@H]7O[C@H](CO)[C@@H](O)[C@H](O)[C@H]7O)[C@@](C)(CO)[C@@H]6CC[C@@]5(C)[C@]3(C)C[C@H]4O)OC[C@@H](O)[C@@H]2O)[C@H](O)[C@H](O[C@@H]2OC[C@@H](O)[C@H](O[C@@H]3OC[C@](O)(CO)[C@H]3O[C@@H]3OC[C@@H](O)[C@H](O)[C@H]3O)[C@H]2O)[C@H]1O[C@@H]1OC[C@](O)(CO)[C@H]1O`: the growth is 68.9%.

Regarding `CCOC(=O)c1c(-c2ccc(C)cc2)c(C#N)c(=O)n(-c2cccc(C(F)(F)F)c2)c1N`, the growth is 94%.

As to `CC(=O)Nc1c(I)c(NC(C)=O)c(I)c(C(=O)O)c1I`, the growth is 98.6% and 96.9%.

For the molecule `O=c1oc2c(Br)cc(Br)cc2cc1-c1cc(-c2ccc(-c3cc(-c4cc5cc(Br)cc(Br)c5oc4=O)nc(-c4cc5cc(Br)cc(Br)c5oc4=O)c3)cc2)cc(-c2cc3cc(Br)cc(Br)c3oc2=O)n1`, the growth is 98%.

For the molecule `C=C1CC[C@@H]2[C@](C)(COC(C)=O)[C@H](OC(C)=O)CC[C@@]2(C)[C@@H]1CC(Nc1ccc(S(=O)(=O)Nc2nccs2)cc1)C1=CCOC1=O` (stereo not given in full), the growth is -21.3% (active).

Turning to `COc1ccc(/C=C/C(=O)c2cc3c(N)c(C(=O)Nc4ccccc4)sc3nc2C)cc1`, the growth is 7.19% (active).

For `O=C(CC1(O)C(=O)Nc2ccc(Br)cc21)c1ccc(Cl)cc1` (stereo not given), the growth is 98%.

As for `O=C(Cc1ccc(F)cc1)c1ccccc1`, the growth was 103%.

For `O=S(=O)(O)c1ccc(N=Nc2ccc(N=Nc3cccc4ccccc34)c(S(=O)(=O)O)c2)cc1`, the growth is 78.1%.

For `COc1cc(-c2nn(-c3cccc(NC(=O)CCN4CCN(C)CC4)c3)cc2-c2ccncc2)ccc1Cl`, the growth was 13.8%.

On to `O=c1c(/C=C/c2ccco2)nnc2sc(Nc3ccc(Cl)cc3)nn12`, for which the growth is 82.5%.

Turning to `CC(=O)OC[C@]12CCC(C)(C)C=C1[C@H]1CC[C@@H]3[C@@]4(C)CCCNC(C)(C)[C@@H]4CC[C@@]3(C)[C@]1(C)CC2`, the growth is 46.6%.

As to `O=C(N=Nc1c(O)[nH]c2ccccc12)Nc1ccc(Br)cc1`, the growth is 79.1%.

`Cc1ccc(-c2nc(C#N)c(S(=O)(=O)N(C)C)o2)cc1`: the growth is 46.1%.

For `N=C1/C(=C2\NC3C=CC=CC3S2)C(c2ccc(Cl)cc2)C2C(=O)N(c3ccccc3)C(=S)N12` (stereo not given), the growth is 94.1%.

Consider `COc1ccc(/C(C)=C(\c2ccc(OCCN3CCOCC3)cc2)c2ccc(OC(=O)C3CCCCC3)cc2)cc1`, for which the growth was 75.4%.

On to `CC(=O)N1N=C(c2ccc(Nc3nc(Nc4ccc(F)cc4)nc(Nc4ccc(F)cc4)n3)cc2)CC1c1ccccc1` (stereo not given), for which the growth is 66.2%.

Consider `O=C(CCl)n1nnnc1Cc1ccccc1`, for which the growth is 101%.

For the molecule `CCOC(=O)c1cnn(-c2ccc(S(N)(=O)=O)cc2)c1N`, the growth was 95.2%.

Take `COc1ccc(C2Nc3nc(SC)nc(N)c3N=C3c4ccccc4CCC32)cc1` (stereo not given): the growth is 62.9%.

As for `CCOC(=O)C(=Cc1ccc(C#N)cc1)C(=O)OCC`, the growth is 12.3%.

On to `[Cu+].[NH-][C@H]1C[N-]C(=O)[C@H]([C@H]2CCN=C(N)N2)[N-]C(=O)/C(=C\NC(N)=O)[N-]C(=O)[C@H](CNC(=O)C[C@@H](N)CCCN)[N-]C(=O)[C@H](CO)[N-]C1=O`, for which the growth is 101%.

In the case of `COc1cc(C(=O)c2ccccc2C(=O)O)c(OC)c2c1CCCC2`, the growth is 97.4% and 99.5%.

For `COC(=O)c1nc(-c2ccccc2)oc1S(=O)(=O)N(C)CCO`, the growth is 47.8%.

Staying with this assay, now noted: 30 µM.
On to `CN(C)CCNc1ncc(F)c(-c2cnc3cc(-c4cnn(C)c4)ccn23)n1`, for which the growth is 49.5%.

Still in this assay, the particulars now being: 100 µM.
Consider `CCN(Cc1ccccc1)c1ccc(/C=C2\COc3ccccc3C2=O)cc1`, for which the growth was 17.5%.
